Source: the supplement of paper PMC11732987, “Enantioselective OTUD7B fragment discovery through chemoproteomics screening and high-throughput optimisation” (Communications Chemistry, 2025)
A number with no mark means an inactive call.

Tests used:
Experiment in all cases: log2 ratio of Biotin-Ahx-Ub-VS probe labelling (fragment/DMSO); higher = less target engagement (more negative = stronger competition), active = hit call of the paper (q ≤ 0.05, log2 ratio ≤ -1)
Settings in all cases: compound concentration: 200 uM; treatment time: 3 h
ALG13 = target: T1, ALG13 (UniProt Q9NP73)
T1 sequence (whole entry): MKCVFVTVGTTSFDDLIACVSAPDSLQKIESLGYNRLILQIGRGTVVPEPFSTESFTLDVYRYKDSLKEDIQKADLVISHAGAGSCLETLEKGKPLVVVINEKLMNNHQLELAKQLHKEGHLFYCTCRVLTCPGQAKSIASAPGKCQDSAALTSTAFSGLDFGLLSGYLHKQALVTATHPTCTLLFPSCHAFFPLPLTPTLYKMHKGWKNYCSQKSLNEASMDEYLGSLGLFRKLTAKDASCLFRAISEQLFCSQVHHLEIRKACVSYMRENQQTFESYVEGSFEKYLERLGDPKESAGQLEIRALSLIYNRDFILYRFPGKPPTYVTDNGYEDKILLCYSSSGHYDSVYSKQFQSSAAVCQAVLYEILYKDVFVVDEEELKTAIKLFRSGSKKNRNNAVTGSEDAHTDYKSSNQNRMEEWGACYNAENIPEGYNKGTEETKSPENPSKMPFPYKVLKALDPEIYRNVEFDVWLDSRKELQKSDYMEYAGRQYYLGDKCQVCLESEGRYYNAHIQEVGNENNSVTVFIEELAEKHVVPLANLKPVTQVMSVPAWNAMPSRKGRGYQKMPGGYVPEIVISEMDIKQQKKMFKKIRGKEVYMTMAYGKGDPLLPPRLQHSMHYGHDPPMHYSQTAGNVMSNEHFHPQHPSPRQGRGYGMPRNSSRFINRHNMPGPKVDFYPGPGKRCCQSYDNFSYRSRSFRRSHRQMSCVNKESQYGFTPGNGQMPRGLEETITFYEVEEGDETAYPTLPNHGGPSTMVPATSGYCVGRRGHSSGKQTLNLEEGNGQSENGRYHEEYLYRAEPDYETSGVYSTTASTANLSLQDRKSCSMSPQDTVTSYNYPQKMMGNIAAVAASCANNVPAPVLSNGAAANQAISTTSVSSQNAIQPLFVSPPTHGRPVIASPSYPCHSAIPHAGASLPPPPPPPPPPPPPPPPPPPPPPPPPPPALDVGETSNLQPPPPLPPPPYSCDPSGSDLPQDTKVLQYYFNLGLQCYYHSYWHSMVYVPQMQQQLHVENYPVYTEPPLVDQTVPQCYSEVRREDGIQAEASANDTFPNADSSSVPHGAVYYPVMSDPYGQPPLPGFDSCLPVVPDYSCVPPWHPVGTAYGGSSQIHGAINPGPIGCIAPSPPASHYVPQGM
How it was run: (§1)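 In triplicate, 495 µg of HEK293T lysate per sample was incubated with fragment at 200 µM or vehicle for 3 h. Biotin-Ahx-Ub-VS was then added to 0.5 µM final for 1 h, and labelled DUBs were captured with NeutrAvidin, digested with LysC and trypsin, and measured by diaPASEF LC-MS/MS. Data are average log2 fragment/vehicle ratios by unpaired t-test from global-median-normalised Spectronaut label-free quantities, restricted to proteins with ≥2 unique peptides.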

ATXN3 = ATXN3 (UniProt P54252)
How it was run: as §1

BAP1 = target: T2, BAP1 (UniProt Q92560)
T2 sequence (whole entry): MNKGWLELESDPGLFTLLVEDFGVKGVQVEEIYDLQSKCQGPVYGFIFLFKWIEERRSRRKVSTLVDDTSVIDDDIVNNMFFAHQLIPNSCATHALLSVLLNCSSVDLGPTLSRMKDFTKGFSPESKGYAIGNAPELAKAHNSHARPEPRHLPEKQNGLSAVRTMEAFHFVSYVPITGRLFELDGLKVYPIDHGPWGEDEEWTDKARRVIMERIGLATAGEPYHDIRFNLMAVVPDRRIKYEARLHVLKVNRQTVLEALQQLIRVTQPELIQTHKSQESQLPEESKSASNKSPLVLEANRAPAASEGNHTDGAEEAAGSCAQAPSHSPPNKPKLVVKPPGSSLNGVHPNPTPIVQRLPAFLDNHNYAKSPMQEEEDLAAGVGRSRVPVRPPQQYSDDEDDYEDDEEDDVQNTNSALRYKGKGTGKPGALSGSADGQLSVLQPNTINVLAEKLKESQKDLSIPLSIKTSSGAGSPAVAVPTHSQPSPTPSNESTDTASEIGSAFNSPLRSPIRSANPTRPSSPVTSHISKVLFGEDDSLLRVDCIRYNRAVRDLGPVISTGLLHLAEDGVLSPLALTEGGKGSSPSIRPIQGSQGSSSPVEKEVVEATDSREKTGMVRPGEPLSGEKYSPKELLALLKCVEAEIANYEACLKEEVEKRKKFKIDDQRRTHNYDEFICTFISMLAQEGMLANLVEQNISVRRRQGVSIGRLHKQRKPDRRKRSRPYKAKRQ
How it was run: as §1

EIF3F = EIF3F (UniProt O00303)
How it was run: as §1

EIF3H = EIF3H (UniProt O15372)
How it was run: as §1

FAM105A = target: T3, FAM105A (UniProt Q9NUU6)
T3 sequence (whole entry): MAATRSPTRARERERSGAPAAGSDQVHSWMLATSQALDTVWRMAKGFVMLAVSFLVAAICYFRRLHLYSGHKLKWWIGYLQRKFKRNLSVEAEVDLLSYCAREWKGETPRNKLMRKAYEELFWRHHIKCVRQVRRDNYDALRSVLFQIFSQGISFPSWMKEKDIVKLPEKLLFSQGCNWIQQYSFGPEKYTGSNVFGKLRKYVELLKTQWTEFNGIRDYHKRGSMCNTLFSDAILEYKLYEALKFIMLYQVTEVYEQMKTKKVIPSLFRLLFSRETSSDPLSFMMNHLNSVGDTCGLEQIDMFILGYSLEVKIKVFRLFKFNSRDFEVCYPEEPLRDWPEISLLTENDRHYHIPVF
How it was run: as §1

OTUB1 = OTUB1 (UniProt Q96FW1)
How it was run: as §1

OTUD4 = target: T4, OTUD4 (UniProt Q01804)
T4 sequence (whole entry): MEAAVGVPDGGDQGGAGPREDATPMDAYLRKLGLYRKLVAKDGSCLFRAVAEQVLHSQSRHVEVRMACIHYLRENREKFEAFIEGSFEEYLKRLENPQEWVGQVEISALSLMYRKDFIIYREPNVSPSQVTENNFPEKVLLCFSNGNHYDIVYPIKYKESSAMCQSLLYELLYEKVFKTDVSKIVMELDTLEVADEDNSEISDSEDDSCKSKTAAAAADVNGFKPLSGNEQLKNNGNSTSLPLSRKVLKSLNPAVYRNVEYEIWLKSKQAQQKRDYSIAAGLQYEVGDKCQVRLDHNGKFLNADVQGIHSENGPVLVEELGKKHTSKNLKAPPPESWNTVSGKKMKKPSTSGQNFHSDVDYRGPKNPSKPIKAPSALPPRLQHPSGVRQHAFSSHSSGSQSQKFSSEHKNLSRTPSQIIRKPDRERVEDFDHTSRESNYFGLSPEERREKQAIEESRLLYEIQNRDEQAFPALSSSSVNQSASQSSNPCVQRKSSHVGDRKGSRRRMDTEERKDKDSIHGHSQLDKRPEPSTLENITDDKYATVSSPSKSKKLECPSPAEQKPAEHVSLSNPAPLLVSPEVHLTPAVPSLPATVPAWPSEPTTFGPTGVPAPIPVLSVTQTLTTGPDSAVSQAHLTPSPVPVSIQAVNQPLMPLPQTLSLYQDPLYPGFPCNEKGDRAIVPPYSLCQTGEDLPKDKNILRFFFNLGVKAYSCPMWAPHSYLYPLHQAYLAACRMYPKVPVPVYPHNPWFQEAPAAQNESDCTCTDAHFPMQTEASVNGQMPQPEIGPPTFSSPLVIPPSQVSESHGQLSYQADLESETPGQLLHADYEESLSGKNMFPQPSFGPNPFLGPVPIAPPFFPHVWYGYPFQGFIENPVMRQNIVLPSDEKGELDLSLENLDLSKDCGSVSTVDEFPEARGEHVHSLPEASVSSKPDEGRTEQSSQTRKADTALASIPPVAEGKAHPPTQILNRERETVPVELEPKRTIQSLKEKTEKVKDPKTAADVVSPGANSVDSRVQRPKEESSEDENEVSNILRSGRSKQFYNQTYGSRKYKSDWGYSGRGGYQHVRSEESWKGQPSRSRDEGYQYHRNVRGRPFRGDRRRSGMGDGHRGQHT
How it was run: as §1

OTUD5 = target: T5, OTUD5 (UniProt Q96G74)
T5 sequence (whole entry): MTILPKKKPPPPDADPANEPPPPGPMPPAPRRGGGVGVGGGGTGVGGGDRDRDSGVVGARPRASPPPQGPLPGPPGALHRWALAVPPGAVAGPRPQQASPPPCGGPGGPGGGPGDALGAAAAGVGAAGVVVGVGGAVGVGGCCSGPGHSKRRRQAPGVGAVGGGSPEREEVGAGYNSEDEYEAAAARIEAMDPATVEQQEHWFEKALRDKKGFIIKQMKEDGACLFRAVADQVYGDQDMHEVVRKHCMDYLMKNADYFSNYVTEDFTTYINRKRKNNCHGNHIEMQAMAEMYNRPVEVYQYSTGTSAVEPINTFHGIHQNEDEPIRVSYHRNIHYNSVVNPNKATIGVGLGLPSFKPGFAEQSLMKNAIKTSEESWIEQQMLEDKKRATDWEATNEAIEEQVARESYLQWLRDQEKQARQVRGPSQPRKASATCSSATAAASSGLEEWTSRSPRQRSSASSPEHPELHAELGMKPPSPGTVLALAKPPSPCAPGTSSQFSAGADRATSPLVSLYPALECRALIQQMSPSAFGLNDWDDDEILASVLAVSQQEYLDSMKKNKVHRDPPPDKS
How it was run: as §1

Chain of ATXN3 (P54252 whole entry): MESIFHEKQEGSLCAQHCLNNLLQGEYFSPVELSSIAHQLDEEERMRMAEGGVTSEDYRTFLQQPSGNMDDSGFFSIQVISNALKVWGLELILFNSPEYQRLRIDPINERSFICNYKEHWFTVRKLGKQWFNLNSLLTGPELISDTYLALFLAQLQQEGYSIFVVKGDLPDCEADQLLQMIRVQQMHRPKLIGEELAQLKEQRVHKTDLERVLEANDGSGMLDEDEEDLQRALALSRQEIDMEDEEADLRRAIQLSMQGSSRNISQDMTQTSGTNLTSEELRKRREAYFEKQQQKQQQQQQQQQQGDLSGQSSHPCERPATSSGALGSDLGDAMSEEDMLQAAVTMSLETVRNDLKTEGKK
Chain of EIF3F (O00303 whole entry): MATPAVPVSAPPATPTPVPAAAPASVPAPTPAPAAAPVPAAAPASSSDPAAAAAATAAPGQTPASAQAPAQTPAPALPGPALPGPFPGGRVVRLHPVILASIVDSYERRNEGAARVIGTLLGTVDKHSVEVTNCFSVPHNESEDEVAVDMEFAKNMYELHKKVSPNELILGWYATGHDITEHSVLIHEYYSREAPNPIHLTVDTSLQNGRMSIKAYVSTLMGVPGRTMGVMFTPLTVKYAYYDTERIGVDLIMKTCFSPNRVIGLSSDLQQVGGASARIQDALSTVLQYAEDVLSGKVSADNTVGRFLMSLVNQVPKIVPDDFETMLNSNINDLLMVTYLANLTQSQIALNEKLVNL
Chain of OTUB1 (Q96FW1 whole entry): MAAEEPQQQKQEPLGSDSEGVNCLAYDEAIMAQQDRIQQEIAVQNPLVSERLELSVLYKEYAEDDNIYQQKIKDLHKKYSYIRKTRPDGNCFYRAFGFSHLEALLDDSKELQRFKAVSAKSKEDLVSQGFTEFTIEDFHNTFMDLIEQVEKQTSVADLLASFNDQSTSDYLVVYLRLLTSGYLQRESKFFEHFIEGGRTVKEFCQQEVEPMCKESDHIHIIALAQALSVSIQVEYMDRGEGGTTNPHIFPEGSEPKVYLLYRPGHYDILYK
Chain of EIF3H (O15372 whole entry): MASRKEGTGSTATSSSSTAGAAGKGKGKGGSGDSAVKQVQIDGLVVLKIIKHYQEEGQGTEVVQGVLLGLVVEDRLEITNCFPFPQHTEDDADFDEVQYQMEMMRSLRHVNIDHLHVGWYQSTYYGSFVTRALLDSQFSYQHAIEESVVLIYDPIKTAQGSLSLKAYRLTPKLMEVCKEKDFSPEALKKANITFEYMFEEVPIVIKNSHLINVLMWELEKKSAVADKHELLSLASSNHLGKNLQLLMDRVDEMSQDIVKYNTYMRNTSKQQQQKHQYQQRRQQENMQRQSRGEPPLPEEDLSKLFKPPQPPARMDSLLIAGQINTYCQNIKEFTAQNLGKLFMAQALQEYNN

## Cl.O=C(CCl)NCCN1CCc2ccccc21
ALG13
  log2 ratio of Biotin-Ahx-Ub-VS probe labelling: -0.000809
ATXN3
  log2 ratio of Biotin-Ahx-Ub-VS probe labelling: -0.887
BAP1
  log2 ratio of Biotin-Ahx-Ub-VS probe labelling: -1.61 (active)
EIF3F
  log2 ratio of Biotin-Ahx-Ub-VS probe labelling: -0.106
EIF3H
  log2 ratio of Biotin-Ahx-Ub-VS probe labelling: 0.469
FAM105A
  log2 ratio of Biotin-Ahx-Ub-VS probe labelling: 0.43
OTUB1
  log2 ratio of Biotin-Ahx-Ub-VS probe labelling: 0.169
OTUD4
  log2 ratio of Biotin-Ahx-Ub-VS probe labelling: -0.775
OTUD5
  log2 ratio of Biotin-Ahx-Ub-VS probe labelling: -0.79
